About 79,000 compounds went through this panel and 15% of them were active in at least one assay; those are over-represented in the sample as a whole. The source made the active and inactive calls. Rule as the data show it: active = growth inhibition above about 70%; inactive = the rest.
Experiments:
[1] = NCI Yeast Anticancer Drug Screen. Data for the rad50 strain (AID 155);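 also: 0% = growth of vehicle-only cultures of the same strain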; conditions: S. cerevisiae rad50 strain growth inhibition, hits give high values
Summary of the method: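 Growth of the mutant yeast was measured after compound exposure and referenced to vehicle-treated cultures.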

[2] = NCI Yeast Anticancer Drug Screen. Data for the mec2-1 strain (AID 157); conditions: S. cerevisiae mec2-1 strain, hits give high values
Summary of the method: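 Growth inhibition is read against vehicle-treated controls after compound exposure of the mec2-1 yeast strain, which is defective in DNA damage repair or cell cycle control.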

[3] = NCI Yeast Anticancer Drug Screen. Data for the sgs1 mgt1 strain (AID 161);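 also: 0% = growth of cultures given vehicle only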; conditions: S. cerevisiae sgs1 mgt1 strain, hits give high values
Summary of the method: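 Percent growth inhibition was derived by comparing compound-exposed mutant yeast with vehicle-exposed cultures. The strain carries alterations in DNA damage repair.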

[4] = NCI Yeast Anticancer Drug Screen. Data for the cln2 rad14 strain (AID 165);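 also: 0% = growth equal to vehicle treated cultures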; conditions: S. cerevisiae cln2 rad14 strain, hits give high values
Summary of the method: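 Growth inhibition, relative to vehicle-treated controls, is the read-out. The test organism is a yeast strain with defined genetic alterations, cln2 rad14.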

[5] = NCI Yeast Anticancer Drug Screen. Data for the bub3 strain (AID 167); conditions: S. cerevisiae bub3 mutant strain, hits give high values
Summary of the method: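 Whole-cell yeast assay. The mutant strain was incubated with compounds, and growth inhibition was determined by comparison with vehicle-treated cells.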

[6] = NCI Yeast Anticancer Drug Screen. Data for the mlh1 rad18 strain (AID 175); conditions: S. cerevisiae mlh1 rad18 strain growth inhibition, hits give high values
Summary of the method: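 Cells of a genetically altered yeast strain, deficient in DNA damage repair, were treated with compound. Their growth was then compared with that of vehicle-treated cultures to give inhibition.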

[7] = at 5.0 µM (retest, dose inferred, filed as 0.5)
[8] = at 50.0 µM (retest, dose inferred, filed as 5.0)

Measured: growth inhibition

CCc1cc(/C=C\c2ccnc3ccccc23)ccc1N(C)C
active: [1]; [8] 99% | [1]; at 50.0 µM 98.2% | [2]; [8] 91% | [2]; at 50.0 µM 98.4% | [3]; [8] 95% | [3]; at 50.0 µM 98.3% | [4]; [8] 81% | [4]; at 50.0 µM 93.5% | [5]; [8] 93% | [5]; at 50.0 µM 98.1% | [6]; [8] 97% | [6]; at 50.0 µM 98%
inactive: [1]; [7] -1% | [2]; [7] -17% | [3]; [7] -1% | [4]; [7] -12% | [5]; [7] -6% | [6]; [7] -8%

COc1ccc(CN2COc3c(cc(C)c4cccnc34)C2)cc1
active: [1]; [8] 92% | [2]; [8] 93% | [3]; [8] 92% | [4]; [8] 93% | [5]; [8] 95% | [6]; [8] 93% | [6]; at 50.0 µM 79.9%
inactive: [1]; [7] 14% | [1]; at 50.0 µM 65% | [2]; [7] 8% | [2]; at 50.0 µM 47.5% | [3]; [7] 23% | [3]; at 50.0 µM 64.1% | [4]; [7] 16% | [4]; at 50.0 µM 39.9% | [5]; [7] -3% | [5]; at 50.0 µM 61.4% | [6]; [7] 20%

O=C(O)c1nc2cc(C(F)(F)F)ccc2nc1Nc1ccc(F)cc1
active: [3]; at 50.0 µM 74.7% | [4]; at 50.0 µM 79.7% | [5]; at 50.0 µM 74.7% | [6]; [8] 75%
inactive: [1]; [7] 32% | [1]; [8] 64% | [1]; at 50.0 µM 64% | [2]; [7] 23% | [2]; [8] 66% | [2]; at 50.0 µM 68.2% | [3]; [7] 23% | [3]; [8] 60% | [4]; [7] 20% | [4]; [8] 57% | [5]; [7] 31% | [5]; [8] 60% | [6]; [7] 30% | [6]; at 50.0 µM 42.9%

O=C1c2cc([N+](=O)[O-])cc3cc([N+](=O)[O-])cc(c23)C(=O)N1CCCNCCNCCCN1C(=O)c2cc([N+](=O)[O-])cc3cc([N+](=O)[O-])cc(c23)C1=O
active: [1]; [7] 85% | [1]; [8] 93% | [2]; [8] 96% | [2]; at 50.0 µM 77.4% | [3]; [7] 93% | [3]; [8] 94% | [3]; at 50.0 µM 80.9% | [4]; [8] 92% | [4]; at 50.0 µM 83% | [5]; [8] 95% | [5]; at 50.0 µM 83.7% | [6]; [8] 91% | [6]; at 50.0 µM 77.3%
inactive: [1]; at 50.0 µM 61% | [2]; [7] 32% | [4]; [7] 22% | [5]; [7] 9% | [6]; [7] 66%

O=NNc1ccc(-c2ccc([N+](=O)[O-])cc2)cn1
inactive: [1]; [7] 18% | [1]; [8] 47% | [1]; at 50.0 µM 25.4% | [2]; [7] 11% | [2]; [8] 37% | [2]; at 50.0 µM 5.85% | [3]; [7] 8% | [3]; [8] 31% | [3]; at 50.0 µM 30.6% | [4]; [7] 26% | [4]; [8] 31% | [4]; at 50.0 µM 34.2% | [5]; [7] 14% | [5]; [8] 18% | [5]; at 50.0 µM -11.7% | [6]; [7] 10% | [6]; [8] 48% | [6]; at 50.0 µM 30.1%
